# Results: PubChem BioAssay (NCI)
# This is part of a sample that, as a whole, favours compounds with a hit. Of some 79,000 tested, about 15% had one in any assay. Values without a mark were called inactive. The source made the active and inactive calls. Rule as the data show it: active = growth inhibition above about 70%; inactive = the rest.
# Key:
# [1] = NCI Yeast Anticancer Drug Screen. Data for the rad52 strain (AID 147);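 also: 0% = growth of vehicle-treated control cultures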; settings: S. cerevisiae rad52 mutant growth inhibition, stronger effect = higher value
# Summary of the method: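 Inhibition of yeast growth, referenced to vehicle controls, was the measured output for a strain with defective DNA damage repair.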
# [2] = NCI Yeast Anticancer Drug Screen. Data for the wt1 strain (AID 149);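 also: 0% = growth of vehicle-treated wt1 cultures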; settings: S. cerevisiae wt1 strain (SPY 50644) growth inhibition, stronger effect = higher value
# Summary of the method: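 Growth inhibition read against vehicle controls after compound exposure of the wt1 yeast strain.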
# [3] = NCI Yeast Anticancer Drug Screen. Data for the rad50EPP+ strain (AID 151);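 also: 0% = growth of vehicle-treated control cultures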; settings: S. cerevisiae rad50 mutant strain, stronger effect = higher value
# Summary of the method: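 Genetically defined yeast (rad50EPP+, DNA damage repair alteration) is grown with compound, and inhibition of growth is expressed relative to vehicle-treated controls.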
# [4] = NCI Yeast Anticancer Drug Screen. Data for the mgt1 strain (AID 153); settings: S. cerevisiae mgt1 mutant growth inhibition, stronger effect = higher value
# Summary of the method: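 In the mgt1 strain, test compounds were added and growth inhibition was determined relative to vehicle-treated controls.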
# [5] = NCI Yeast Anticancer Drug Screen. Data for the rad50 strain (AID 155);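 also: 0% = growth of vehicle-only cultures of the same strain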; settings: S. cerevisiae rad50 strain growth inhibition, stronger effect = higher value
# Summary of the method: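 Readout: growth inhibition relative to vehicle-treated cultures. Compound exposure was carried out in a genetically defined yeast strain deficient in DNA damage repair.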
# [6] = NCI Yeast Anticancer Drug Screen. Data for the mec2-1 strain (AID 157); settings: S. cerevisiae mec2-1 strain, stronger effect = higher value
# Summary of the method: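 Each compound was tested on mec2-1 yeast, a strain altered in DNA damage repair or cell cycle control. Growth inhibition is reported relative to vehicle.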
# [7] = NCI Yeast Anticancer Drug Screen. Data for the rad14 strain (AID 159);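 also: 0% = growth of vehicle-treated control cultures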; settings: S. cerevisiae rad14 strain growth inhibition, stronger effect = higher value
# Summary of the method: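 Growth inhibition vs vehicle controls; genetically altered yeast strain (DNA damage repair defect) treated with test compounds.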
# [8] = NCI Yeast Anticancer Drug Screen. Data for the sgs1 mgt1 strain (AID 161);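 also: 0% = growth of cultures given vehicle only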; settings: S. cerevisiae sgs1 mgt1 strain, stronger effect = higher value
# Summary of the method: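 Inhibition of yeast growth, normalised to vehicle-treated controls, is reported for a strain bearing genetic alterations in DNA damage repair.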
# [9] = NCI Yeast Anticancer Drug Screen. Data for the CLN2oe strain (AID 163);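 also: 0% = growth of vehicle-only control cultures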; settings: S. cerevisiae CLN2oe strain, stronger effect = higher value
# Summary of the method: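 First, the altered yeast strain was treated with each compound; second, its growth was measured; finally, inhibition was derived by comparison with vehicle controls.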
# [10] = NCI Yeast Anticancer Drug Screen. Data for the cln2 rad14 strain (AID 165);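 also: 0% = growth equal to vehicle treated cultures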; settings: S. cerevisiae cln2 rad14 strain, stronger effect = higher value
# Summary of the method: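 Test compounds were added to cln2 rad14 yeast cultures; inhibition of growth was then determined by comparison with vehicle treatment.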
# [11] = NCI Yeast Anticancer Drug Screen. Data for the bub3 strain (AID 167); settings: S. cerevisiae bub3 mutant strain, stronger effect = higher value
# Summary of the method: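 Readout: yeast growth inhibition, expressed relative to vehicle-only wells. The test organism is a mutant strain from a panel with lesions in DNA repair or checkpoint genes.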
# [12] = NCI Yeast Anticancer Drug Screen. Data for the wt2 strain (AID 169);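 also: 0% = growth of vehicle-treated yeast cultures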; settings: S. cerevisiae wt2 strain growth inhibition, stronger effect = higher value
# Summary of the method: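 The panel's yeast strains carry defined changes in DNA repair or cell cycle genes. Each strain is grown with compound, and growth loss is scored relative to vehicle.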
# [13] = NCI Yeast Anticancer Drug Screen. Data for the mlh1 strain (AID 171);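 also: 0% = growth of vehicle-treated control cultures of the same strain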; settings: S. cerevisiae mlh1 strain growth inhibition, stronger effect = higher value
# Summary of the method: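 Inhibition values reflect reduced yeast growth in the presence of compound, referenced to vehicle controls, using a strain chosen for its alteration in DNA repair or cell cycle control.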
# [14] = NCI Yeast Anticancer Drug Screen. Data for the sgs1 strain (AID 173);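 also: 0% = growth of vehicle-only control cultures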; settings: S. cerevisiae sgs1 mutant, stronger effect = higher value
# Summary of the method: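 Vehicle-treated cultures served as reference for growth inhibition of a yeast strain altered in DNA damage repair or cell cycle control after compound exposure.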
# [15] = NCI Yeast Anticancer Drug Screen. Data for the mlh1 rad18 strain (AID 175); settings: S. cerevisiae mlh1 rad18 strain growth inhibition, stronger effect = higher value
# Summary of the method: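 Inhibition values reflect reduced growth of mutant yeast versus vehicle-treated controls following compound exposure; the mutations affect DNA damage repair.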
# [16] = NCI Yeast Anticancer Drug Screen. Data for the rad18 strain (AID 177); settings: S. cerevisiae rad18 mutant growth inhibition, stronger effect = higher value
# Summary of the method: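 Steps: expose repair-mutant yeast to compound; measure growth; express as inhibition relative to vehicle control.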
# [17] = at 5.0 µM (retest, dose inferred, filed as 0.5)
# [18] = at 50.0 µM (retest, dose inferred, filed as 5.0)
compound,measurement,setting,value
O=[N+]([O-])c1ccc(S(=O)(=O)Cc2ccccc2)c([N+](=O)[O-])c1,growth inhibition,[1]; at 1.2 µM,6%
same,growth inhibition,[1]; at 3.7 µM,17%
same,growth inhibition,[1]; at 11.0 µM,47%
same,growth inhibition,[1]; at 33.0 µM,89% (active)
same,growth inhibition,[1]; at 100.0 µM,99% (active)
same,growth inhibition,[2]; at 1.2 µM,6%
same,growth inhibition,[2]; at 3.7 µM,9%
same,growth inhibition,[2]; at 11.0 µM,24%
same,growth inhibition,[2]; at 33.0 µM,88% (active)
same,growth inhibition,[2]; at 100.0 µM,99% (active)
same,growth inhibition,[3]; at 1.2 µM,36%
same,growth inhibition,[3]; at 3.7 µM,67%
same,growth inhibition,[3]; at 11.0 µM,87% (active)
same,growth inhibition,[3]; at 33.0 µM,97% (active)
same,growth inhibition,[3]; at 100.0 µM,97% (active)
same,growth inhibition,[4]; at 1.2 µM,10%
same,growth inhibition,[4]; at 3.7 µM,14%
same,growth inhibition,[4]; at 11.0 µM,35%
same,growth inhibition,[4]; at 33.0 µM,98% (active)
same,growth inhibition,[4]; at 100.0 µM,99% (active)
same,growth inhibition,[5]; at 1.2 µM,9%
same,growth inhibition,[5]; at 3.7 µM,14%
same,growth inhibition,[5]; [17],65%
same,growth inhibition,[5]; at 11.0 µM,41%
same,growth inhibition,[5]; at 33.0 µM,87% (active)
same,growth inhibition,[5]; [18],100% (active)
same,growth inhibition,[5]; at 50.0 µM,99.5% (active)
same,growth inhibition,[5]; at 100.0 µM,98% (active)
same,growth inhibition,[6]; at 1.2 µM,12%
same,growth inhibition,[6]; at 3.7 µM,18%
same,growth inhibition,[6]; [17],31%
same,growth inhibition,[6]; at 11.0 µM,39%
same,growth inhibition,[6]; at 33.0 µM,96% (active)
same,growth inhibition,[6]; [18],100% (active)
same,growth inhibition,[6]; at 50.0 µM,99.8% (active)
same,growth inhibition,[6]; at 100.0 µM,99% (active)
same,growth inhibition,[7]; at 1.2 µM,7%
same,growth inhibition,[7]; at 3.7 µM,10%
same,growth inhibition,[7]; at 11.0 µM,22%
same,growth inhibition,[7]; at 33.0 µM,74% (active)
same,growth inhibition,[7]; at 100.0 µM,99% (active)
same,growth inhibition,[8]; [17],46%
same,growth inhibition,[8]; [18],100% (active)
same,growth inhibition,[8]; at 50.0 µM,99.5% (active)
same,growth inhibition,[9]; at 1.2 µM,-1%
same,growth inhibition,[9]; at 3.7 µM,7%
same,growth inhibition,[9]; at 11.0 µM,21%
same,growth inhibition,[9]; at 33.0 µM,61%
same,growth inhibition,[9]; at 100.0 µM,95% (active)
same,growth inhibition,[10]; [17],7%
same,growth inhibition,[10]; [18],99% (active)
same,growth inhibition,[10]; at 50.0 µM,98.6% (active)
same,growth inhibition,[11]; at 1.2 µM,1%
same,growth inhibition,[11]; at 3.7 µM,6%
same,growth inhibition,[11]; [17],56%
same,growth inhibition,[11]; at 11.0 µM,44%
same,growth inhibition,[11]; at 33.0 µM,85% (active)
same,growth inhibition,[11]; [18],99% (active)
same,growth inhibition,[11]; at 50.0 µM,99.4% (active)
same,growth inhibition,[11]; at 100.0 µM,95% (active)
same,growth inhibition,[12]; at 1.2 µM,7%
same,growth inhibition,[12]; at 3.7 µM,15%
same,growth inhibition,[12]; at 11.0 µM,37%
same,growth inhibition,[12]; at 33.0 µM,98% (active)
same,growth inhibition,[12]; at 100.0 µM,98% (active)
same,growth inhibition,[13]; at 1.2 µM,9%
same,growth inhibition,[13]; at 3.7 µM,17%
same,growth inhibition,[13]; at 11.0 µM,35%
same,growth inhibition,[13]; at 33.0 µM,93% (active)
same,growth inhibition,[13]; at 100.0 µM,99% (active)
same,growth inhibition,[14]; at 1.2 µM,16%
same,growth inhibition,[14]; at 3.7 µM,30%
same,growth inhibition,[14]; at 11.0 µM,65%
same,growth inhibition,[14]; at 33.0 µM,98% (active)
same,growth inhibition,[14]; at 100.0 µM,99% (active)
same,growth inhibition,[15]; [17],65%
same,growth inhibition,[15]; [18],100% (active)
same,growth inhibition,[15]; at 50.0 µM,99.4% (active)
same,growth inhibition,[16]; at 1.2 µM,27%
same,growth inhibition,[16]; at 3.7 µM,57%
same,growth inhibition,[16]; at 11.0 µM,87% (active)
same,growth inhibition,[16]; at 33.0 µM,96% (active)
same,growth inhibition,[16]; at 100.0 µM,99% (active)
CCOC(=O)C(Cc1c2ccccc2cc2ccccc12)(NC(C)=O)C(=O)OCC,growth inhibition,[1]; at 1.2 µM,-2%
same,growth inhibition,[1]; at 3.7 µM,-2%
same,growth inhibition,[1]; at 11.0 µM,-4%
same,growth inhibition,[1]; at 33.0 µM,-6%
same,growth inhibition,[1]; at 100.0 µM,0%
same,growth inhibition,[2]; at 1.2 µM,-1%
same,growth inhibition,[2]; at 3.7 µM,0%
same,growth inhibition,[2]; at 11.0 µM,-2%
same,growth inhibition,[2]; at 33.0 µM,-3%
same,growth inhibition,[2]; at 100.0 µM,-2%
same,growth inhibition,[3]; at 1.2 µM,0%
same,growth inhibition,[3]; at 3.7 µM,0%
same,growth inhibition,[3]; at 11.0 µM,6%
same,growth inhibition,[3]; at 33.0 µM,12%
same,growth inhibition,[3]; at 100.0 µM,10%
same,growth inhibition,[4]; at 1.2 µM,-3%
same,growth inhibition,[4]; at 3.7 µM,-2%
same,growth inhibition,[4]; at 11.0 µM,-3%
same,growth inhibition,[4]; at 33.0 µM,-18%
same,growth inhibition,[4]; at 100.0 µM,-4%
same,growth inhibition,[5]; at 1.2 µM,-6%
same,growth inhibition,[5]; at 3.7 µM,-16%
same,growth inhibition,[5]; [17],-8%
same,growth inhibition,[5]; at 11.0 µM,-22%
same,growth inhibition,[5]; at 33.0 µM,-4%
same,growth inhibition,[5]; [18],11%
same,growth inhibition,[5]; at 50.0 µM,90.2% (active)
same,growth inhibition,[5]; at 100.0 µM,-2%
same,growth inhibition,[6]; at 1.2 µM,0%
same,growth inhibition,[6]; at 3.7 µM,0%
same,growth inhibition,[6]; [17],-6%
same,growth inhibition,[6]; at 11.0 µM,-1%
same,growth inhibition,[6]; at 33.0 µM,1%
same,growth inhibition,[6]; [18],27%
same,growth inhibition,[6]; at 50.0 µM,75.5% (active)
same,growth inhibition,[6]; at 100.0 µM,-1%
same,growth inhibition,[7]; at 1.2 µM,-3%
same,growth inhibition,[7]; at 3.7 µM,-5%
same,growth inhibition,[7]; at 11.0 µM,-3%
same,growth inhibition,[7]; at 33.0 µM,-5%
same,growth inhibition,[7]; at 100.0 µM,-1%
same,growth inhibition,[8]; [17],-7%
same,growth inhibition,[8]; [18],19%
same,growth inhibition,[8]; at 50.0 µM,86% (active)
same,growth inhibition,[9]; at 1.2 µM,-3%
same,growth inhibition,[9]; at 3.7 µM,-2%
same,growth inhibition,[9]; at 11.0 µM,-6%
same,growth inhibition,[9]; at 33.0 µM,0%
same,growth inhibition,[9]; at 100.0 µM,-2%
same,growth inhibition,[10]; [17],5%
same,growth inhibition,[10]; [18],41%
same,growth inhibition,[10]; at 50.0 µM,61.3%
same,growth inhibition,[11]; at 1.2 µM,-2%
same,growth inhibition,[11]; at 3.7 µM,1%
same,growth inhibition,[11]; [17],8%
same,growth inhibition,[11]; at 11.0 µM,-1%
same,growth inhibition,[11]; at 33.0 µM,0%
same,growth inhibition,[11]; [18],67%
same,growth inhibition,[11]; at 50.0 µM,88.8% (active)
same,growth inhibition,[11]; at 100.0 µM,2%
same,growth inhibition,[12]; at 1.2 µM,-2%
same,growth inhibition,[12]; at 3.7 µM,-3%
same,growth inhibition,[12]; at 11.0 µM,-4%
same,growth inhibition,[12]; at 33.0 µM,-2%
same,growth inhibition,[12]; at 100.0 µM,-2%
same,growth inhibition,[13]; at 1.2 µM,0%
same,growth inhibition,[13]; at 3.7 µM,0%
same,growth inhibition,[13]; at 11.0 µM,-3%
same,growth inhibition,[13]; at 33.0 µM,-2%
same,growth inhibition,[13]; at 100.0 µM,0%
same,growth inhibition,[14]; at 1.2 µM,-1%
same,growth inhibition,[14]; at 3.7 µM,1%
same,growth inhibition,[14]; at 11.0 µM,-1%
same,growth inhibition,[14]; at 33.0 µM,5%
same,growth inhibition,[14]; at 100.0 µM,9%
same,growth inhibition,[15]; [17],-11%
same,growth inhibition,[15]; [18],35%
same,growth inhibition,[15]; at 50.0 µM,86.9% (active)
same,growth inhibition,[16]; at 1.2 µM,-5%
same,growth inhibition,[16]; at 3.7 µM,-1%
same,growth inhibition,[16]; at 11.0 µM,-1%
same,growth inhibition,[16]; at 33.0 µM,0%
same,growth inhibition,[16]; at 100.0 µM,3%
